Experimental data as given in the supplement of paper PMC12282887.
± gives the standard deviation of the averaged measurements.

Assays:
Experiment in all cases: promoter activity interaction Z-score (Lux/OD deviation from empty-vector control); higher = stronger promoter induction by the compound
[1] = test system: E. coli BW25113 acrABp lux reporter
Outline: (§1)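 E. coli BW25113 (wild type or marA, soxS or rob deletion) carrying low-copy luxCDABE promoter reporters grew in 40 µl LB Lennox in 384-well plates at 37°C. Each compound was tested at four 1:2 dilutions in biological duplicates. OD600 and luminescence were read every 30 min for 12 h. Areas were taken over 0–8 h (wild type) or 1–9 h (mutants), and wells below 10% of median growth area were removed. The score is the Z-transformed residual of growth-normalised luminescence fitted against the empty-vector control.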

[2] = test system: E. coli BW25113 micFp lux reporter
Outline: as §1

[3] = test system: E. coli BW25113 ompFp lux reporter
Outline: as §1

[4] = test system: E. coli BW25113 robp lux reporter
Outline: as §1

[5] = test system: E. coli BW25113 soxSp lux reporter
Outline: as §1

[6] = test system: E. coli BW25113 tolCp lux reporter
Outline: as §1

[7] = 1.7 µg/ml, genetic background: wild type
[8] = 1.7 µg/ml, genetic background: ΔmarA
[9] = 1.7 µg/ml, genetic background: Δrob
[10] = 1.7 µg/ml, genetic background: ΔsoxS
[11] = 3.5 µg/ml, genetic background: wild type
[12] = 3.5 µg/ml, genetic background: ΔmarA
[13] = 3.5 µg/ml, genetic background: Δrob
[14] = 3.5 µg/ml, genetic background: ΔsoxS
[15] = 6.9 µg/ml, genetic background: wild type
[16] = 6.9 µg/ml, genetic background: ΔmarA
[17] = 6.9 µg/ml, genetic background: Δrob
[18] = 6.9 µg/ml, genetic background: ΔsoxS
[19] = 13.9 µg/ml, genetic background: wild type
[20] = 13.9 µg/ml, genetic background: ΔmarA
[21] = 13.9 µg/ml, genetic background: Δrob
[22] = 13.9 µg/ml, genetic background: ΔsoxS

NC(=O)c1cc[n+](CC2=C(C(=O)[O-])N3C(=O)[C@@H](NC(=O)[C@@H](c4ccccc4)S(=O)(=O)O)[C@H]3SC2)cc1 [Cefsulodin]
promoter activity interaction Z-score [1, 7]: 0.269 ± 0.15
promoter activity interaction Z-score [1, 8]: 0.601 ± 0.24
promoter activity interaction Z-score [1, 9]: -0.158 ± 0.15
promoter activity interaction Z-score [1, 10]: -0.315 ± 0.077
promoter activity interaction Z-score [1, 11]: 0.0267 ± 0.076
promoter activity interaction Z-score [1, 12]: 0.343 ± 0.28
promoter activity interaction Z-score [1, 13]: 0.17 ± 0.29
promoter activity interaction Z-score [1, 14]: -0.28 ± 0.31
promoter activity interaction Z-score [1, 15]: 0.306 ± 0.13
promoter activity interaction Z-score [1, 16]: -0.189 ± 0.29
promoter activity interaction Z-score [1, 17]: -0.455 ± 0.052
promoter activity interaction Z-score [1, 18]: -0.399 ± 0.055
promoter activity interaction Z-score [1, 19]: 0.379 ± 0.28
promoter activity interaction Z-score [1, 20]: -0.532 ± 0.81
promoter activity interaction Z-score [1, 21]: 0.198 ± 0.17
promoter activity interaction Z-score [1, 22]: 0.0814 ± 0.14
promoter activity interaction Z-score [2, 7]: 0.14 ± 0.014
promoter activity interaction Z-score [2, 8]: -0.0463 ± 0.21
promoter activity interaction Z-score [2, 9]: 0.0953 ± 0.35
promoter activity interaction Z-score [2, 10]: -0.338 ± 0.047
promoter activity interaction Z-score [2, 11]: 0.0738 ± 0.052
promoter activity interaction Z-score [2, 12]: -0.0526 ± 0.14
promoter activity interaction Z-score [2, 13]: -0.0549 ± 0.0043
promoter activity interaction Z-score [2, 14]: -0.224 ± 0.027
promoter activity interaction Z-score [2, 15]: 0.373 ± 0.2
promoter activity interaction Z-score [2, 16]: -0.161 ± 0.17
promoter activity interaction Z-score [2, 17]: 0.046 ± 0.26
promoter activity interaction Z-score [2, 18]: -0.32 ± 0.14
promoter activity interaction Z-score [2, 19]: 0.27 ± 0.18
promoter activity interaction Z-score [2, 20]: -0.237 ± 0.007
promoter activity interaction Z-score [2, 21]: -0.0142 ± 0.099
promoter activity interaction Z-score [2, 22]: -0.324 ± 0.022
promoter activity interaction Z-score [3, 7]: 0.0922 ± 0.034
promoter activity interaction Z-score [3, 8]: -0.437 ± 0.1
promoter activity interaction Z-score [3, 9]: 0.00718 ± 0.63
promoter activity interaction Z-score [3, 10]: -0.453 ± 0.23
promoter activity interaction Z-score [3, 11]: 0.101 ± 0.094
promoter activity interaction Z-score [3, 12]: 0.0789 ± 0.37
promoter activity interaction Z-score [3, 13]: -0.19 ± 0.099
promoter activity interaction Z-score [3, 14]: -0.294 ± 0.097
promoter activity interaction Z-score [3, 15]: 0.254 ± 0.0045
promoter activity interaction Z-score [3, 16]: -0.42 ± 0.15
promoter activity interaction Z-score [3, 17]: -0.561 ± 0.17
promoter activity interaction Z-score [3, 18]: -0.258 ± 0.67
promoter activity interaction Z-score [3, 19]: 2.4 ± 0.66
promoter activity interaction Z-score [3, 20]: 1.43 ± 0.62
promoter activity interaction Z-score [3, 21]: 1.29 ± 0.045
promoter activity interaction Z-score [3, 22]: 0.329 ± 1.2
promoter activity interaction Z-score [4, 7]: 0.353 ± 0.3
promoter activity interaction Z-score [4, 8]: -0.684 ± 0.45
promoter activity interaction Z-score [4, 9]: -0.402 ± 0.66
promoter activity interaction Z-score [4, 10]: -0.564 ± 0.41
promoter activity interaction Z-score [4, 11]: 0.22 ± 0.28
promoter activity interaction Z-score [4, 12]: -0.459 ± 0.031
promoter activity interaction Z-score [4, 13]: -0.153 ± 0.28
promoter activity interaction Z-score [4, 14]: -0.0266 ± 0.11
promoter activity interaction Z-score [4, 15]: 0.775 ± 0.033
promoter activity interaction Z-score [4, 16]: -1.06 ± 0.66
promoter activity interaction Z-score [4, 17]: -0.421 ± 0.63
promoter activity interaction Z-score [4, 18]: -0.255 ± 0.017
promoter activity interaction Z-score [4, 19]: -0.0503 ± 0.35
promoter activity interaction Z-score [4, 20]: -0.32 ± 0.51
promoter activity interaction Z-score [4, 21]: -0.936 ± 0.25
promoter activity interaction Z-score [4, 22]: -1.59 ± 0.21
promoter activity interaction Z-score [5, 7]: 0.243 ± 0.14
promoter activity interaction Z-score [5, 8]: 0.0161 ± 0.021
promoter activity interaction Z-score [5, 9]: 0.337 ± 0.44
promoter activity interaction Z-score [5, 10]: -0.145 ± 0.16
promoter activity interaction Z-score [5, 11]: 0.223 ± 0.013
promoter activity interaction Z-score [5, 12]: 0.0152 ± 0.069
promoter activity interaction Z-score [5, 13]: 0.186 ± 0.38
promoter activity interaction Z-score [5, 14]: 0.0422 ± 0.085
promoter activity interaction Z-score [5, 15]: 0.195 ± 0.0077
promoter activity interaction Z-score [5, 16]: -0.0335 ± 0.17
promoter activity interaction Z-score [5, 17]: 0.0477 ± 0.44
promoter activity interaction Z-score [5, 18]: -0.0923 ± 0.35
promoter activity interaction Z-score [5, 19]: 0.167 ± 0.16
promoter activity interaction Z-score [5, 20]: -0.302 ± 0.11
promoter activity interaction Z-score [5, 21]: -0.117 ± 0.011
promoter activity interaction Z-score [5, 22]: -0.0117 ± 0.15
promoter activity interaction Z-score [6, 7]: 0.715 ± 0.94
promoter activity interaction Z-score [6, 8]: -0.256 ± 0.052
promoter activity interaction Z-score [6, 9]: 0.191 ± 0.14
promoter activity interaction Z-score [6, 10]: -1.1 ± 0.63
promoter activity interaction Z-score [6, 11]: -0.195 ± 0.71
promoter activity interaction Z-score [6, 12]: -0.0142 ± 0.11
promoter activity interaction Z-score [6, 13]: 0.0051 ± 0.65
promoter activity interaction Z-score [6, 14]: -0.229 ± 0.0049
promoter activity interaction Z-score [6, 15]: 0.976 ± 0.34
promoter activity interaction Z-score [6, 16]: -0.562 ± 0.45
promoter activity interaction Z-score [6, 17]: -0.0786 ± 0.68
promoter activity interaction Z-score [6, 18]: -0.444 ± 0.1
promoter activity interaction Z-score [6, 19]: -0.259 ± 0.34
promoter activity interaction Z-score [6, 20]: -0.283 ± 0.28
promoter activity interaction Z-score [6, 21]: -0.0472 ± 0.28
promoter activity interaction Z-score [6, 22]: -0.088 ± 0.34
